This is an account of results in PMC7862700, “An all-to-all approach to the identification of sequence-specific readers for epigenetic DNA modifications on cytosine”.

Holding throughout (assay): DAPPL (digital affinity profiling via proximity ligation, sequencing); 10 mM Tris-HCl pH 7.5, 50 mM NaCl, 1 mM DTT, 4% glycerol, room temperature, 30 min; GST-TFs on glutathione beads, 16-mer random dsDNA library, 0.1% formaldehyde crosslink after washing; high values mean tight binding
The target of one assay is T1, FLI1 (Homo sapiens, UniProt Q01543 1-452).
T1 sequence: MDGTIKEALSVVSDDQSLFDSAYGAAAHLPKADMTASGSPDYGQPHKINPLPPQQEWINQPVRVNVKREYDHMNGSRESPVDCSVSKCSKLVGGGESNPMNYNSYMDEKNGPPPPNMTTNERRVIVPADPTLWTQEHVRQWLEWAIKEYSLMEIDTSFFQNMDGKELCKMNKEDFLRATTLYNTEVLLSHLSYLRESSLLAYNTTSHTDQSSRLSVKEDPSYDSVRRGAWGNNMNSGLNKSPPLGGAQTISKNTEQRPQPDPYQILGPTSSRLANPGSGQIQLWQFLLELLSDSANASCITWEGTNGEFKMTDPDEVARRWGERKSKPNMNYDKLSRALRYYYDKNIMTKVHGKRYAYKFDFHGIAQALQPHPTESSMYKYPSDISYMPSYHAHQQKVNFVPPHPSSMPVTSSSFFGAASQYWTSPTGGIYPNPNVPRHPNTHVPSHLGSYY
The following applies: protein: recombinant; tags: N-terminal GST; dsDNA, one strand shown. The method, boiled down: (§1)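 Sequencing on an Illumina NextSeq500 followed washing, crosslinking with 0.1% formaldehyde, proximity ligation (BsaI/T4 ligase, 1 h, 37 °C) and PCR amplification of pools that had been incubated for 30 min at room temperature with 200 nmole of a random double-stranded 16-mer DNA library in Tris/NaCl/DTT/glycerol buffer. Each pool held DNA-barcoded human transcription factors, expressed in yeast as GST fusions and captured on glutathione beads, plus a tag-only sample. Binding signal is a hexamer's read frequency for a factor divided by its frequency in the tag-only sample.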

The target of another assay is T2, ELK1 (Homo sapiens, UniProt P19419 1-428).
T2 sequence: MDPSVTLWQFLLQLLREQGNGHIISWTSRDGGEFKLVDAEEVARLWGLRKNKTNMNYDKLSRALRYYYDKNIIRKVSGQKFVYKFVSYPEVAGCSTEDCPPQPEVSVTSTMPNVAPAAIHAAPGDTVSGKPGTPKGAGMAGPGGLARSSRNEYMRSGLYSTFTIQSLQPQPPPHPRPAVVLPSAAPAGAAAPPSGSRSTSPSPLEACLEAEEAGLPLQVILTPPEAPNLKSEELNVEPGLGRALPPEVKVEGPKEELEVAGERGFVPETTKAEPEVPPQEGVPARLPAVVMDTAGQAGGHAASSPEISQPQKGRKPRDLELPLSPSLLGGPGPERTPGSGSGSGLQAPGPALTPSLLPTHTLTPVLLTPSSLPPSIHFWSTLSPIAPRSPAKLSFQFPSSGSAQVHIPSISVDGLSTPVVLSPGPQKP
The following applies: protein: recombinant; tags: N-terminal GST; dsDNA, one strand shown. The essentials:
as §1

In the next assay the target is T3, GABPA (Homo sapiens, UniProt Q06546 1-454).
T3 sequence: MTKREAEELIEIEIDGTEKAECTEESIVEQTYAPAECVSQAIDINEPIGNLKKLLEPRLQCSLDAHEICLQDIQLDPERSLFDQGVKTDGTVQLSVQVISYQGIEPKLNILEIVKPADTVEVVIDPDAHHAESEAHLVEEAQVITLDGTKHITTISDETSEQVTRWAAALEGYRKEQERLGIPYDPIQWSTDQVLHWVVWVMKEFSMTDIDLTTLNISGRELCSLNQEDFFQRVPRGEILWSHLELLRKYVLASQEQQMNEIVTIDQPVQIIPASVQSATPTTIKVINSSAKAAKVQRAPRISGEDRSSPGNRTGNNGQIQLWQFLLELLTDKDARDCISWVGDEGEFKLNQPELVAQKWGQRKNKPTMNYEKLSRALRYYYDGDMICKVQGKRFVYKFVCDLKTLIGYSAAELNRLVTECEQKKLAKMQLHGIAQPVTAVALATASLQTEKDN
The following applies: protein: recombinant; tags: N-terminal GST; dsDNA, one strand shown. The essentials:
as §1

Another assay concerns the target T4, ERG (Homo sapiens, UniProt P11308 1-479).
T4 sequence: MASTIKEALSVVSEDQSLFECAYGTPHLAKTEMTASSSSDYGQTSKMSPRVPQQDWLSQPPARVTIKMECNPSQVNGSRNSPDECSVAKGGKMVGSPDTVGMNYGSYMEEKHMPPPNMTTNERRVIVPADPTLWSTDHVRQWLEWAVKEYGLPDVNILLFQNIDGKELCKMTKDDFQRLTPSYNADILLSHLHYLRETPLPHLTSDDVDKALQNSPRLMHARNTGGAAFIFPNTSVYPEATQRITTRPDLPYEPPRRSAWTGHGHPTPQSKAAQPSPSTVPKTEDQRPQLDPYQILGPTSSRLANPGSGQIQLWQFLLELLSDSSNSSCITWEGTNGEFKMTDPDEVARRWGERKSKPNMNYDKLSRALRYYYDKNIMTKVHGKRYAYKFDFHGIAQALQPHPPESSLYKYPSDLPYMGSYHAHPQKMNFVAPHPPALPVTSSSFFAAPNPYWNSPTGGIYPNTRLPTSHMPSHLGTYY
The following applies: protein: recombinant; tags: N-terminal GST; dsDNA, one strand shown. The essentials:
as §1

The target of another assay is ELF1 (Homo sapiens, UniProt P32519 1-619). The following applies: protein: recombinant; tags: N-terminal GST; dsDNA, one strand shown. The essentials: as §1
For another assay, the target named is T5, EHF (Homo sapiens, UniProt Q9NZC4 1-300).
T5 sequence: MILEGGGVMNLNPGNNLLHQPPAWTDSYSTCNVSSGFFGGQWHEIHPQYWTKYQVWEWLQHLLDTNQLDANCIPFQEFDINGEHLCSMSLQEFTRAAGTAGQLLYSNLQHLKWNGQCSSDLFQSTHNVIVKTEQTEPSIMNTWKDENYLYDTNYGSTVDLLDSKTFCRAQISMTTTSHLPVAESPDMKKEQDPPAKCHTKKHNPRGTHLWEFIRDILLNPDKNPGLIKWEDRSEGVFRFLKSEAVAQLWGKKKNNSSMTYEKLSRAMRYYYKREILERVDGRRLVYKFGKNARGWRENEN
The following applies: protein: recombinant; tags: N-terminal GST; dsDNA, one strand shown. The method, boiled down: as §1

In another assay the target is SPI1 (Homo sapiens, UniProt P17947 1-270). The following applies: protein: recombinant; tags: N-terminal GST; dsDNA, one strand shown. The method, boiled down:
as §1

In another assay the target is T6, ELK3 (Homo sapiens, UniProt P41970 1-407).
T6 sequence: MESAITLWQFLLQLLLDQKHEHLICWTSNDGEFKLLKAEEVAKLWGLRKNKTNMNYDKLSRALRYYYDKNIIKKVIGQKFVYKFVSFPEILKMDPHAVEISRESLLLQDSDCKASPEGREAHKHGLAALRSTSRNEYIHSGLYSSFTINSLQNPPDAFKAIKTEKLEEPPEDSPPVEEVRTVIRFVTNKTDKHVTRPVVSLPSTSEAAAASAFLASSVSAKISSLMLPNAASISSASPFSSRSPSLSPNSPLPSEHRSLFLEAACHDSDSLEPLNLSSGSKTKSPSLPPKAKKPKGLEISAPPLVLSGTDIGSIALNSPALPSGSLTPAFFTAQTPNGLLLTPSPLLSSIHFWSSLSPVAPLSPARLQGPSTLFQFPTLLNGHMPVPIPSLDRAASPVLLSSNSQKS
To be noted: protein: recombinant; tags: N-terminal GST; dsDNA, one strand shown. The method, boiled down:
as §1

The next assay has as its target ETV5 (Homo sapiens, UniProt P41161 1-510). The following applies: protein: recombinant; tags: N-terminal GST; dsDNA, one strand shown. The method, boiled down: as §1
The next assay concerns the target HSF1 (Homo sapiens, UniProt Q00613 1-529). To be noted: protein: recombinant; tags: N-terminal GST; chain copies: 3; dsDNA, one strand shown. The method, boiled down: as §1
The target of another assay is T7, SPIC (Homo sapiens, UniProt Q8N5J4 1-248).
T7 sequence: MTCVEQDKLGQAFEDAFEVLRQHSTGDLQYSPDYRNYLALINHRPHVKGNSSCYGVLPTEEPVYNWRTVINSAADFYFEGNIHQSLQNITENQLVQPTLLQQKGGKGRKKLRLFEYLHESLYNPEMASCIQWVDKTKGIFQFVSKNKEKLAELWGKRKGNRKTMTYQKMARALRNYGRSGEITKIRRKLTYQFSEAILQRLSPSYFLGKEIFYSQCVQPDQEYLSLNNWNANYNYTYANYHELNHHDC
The following applies: protein: recombinant; tags: N-terminal GST; dsDNA, one strand shown. The method, boiled down:
as §1

The target of a further assay is ELF4 (Homo sapiens, UniProt Q99607 1-663). To be noted: protein: recombinant; tags: N-terminal GST; dsDNA, one strand shown. The method, boiled down: as §1
A further assay has as its target T8, ELK4 (Homo sapiens, UniProt P28324-2 1-405).
T8 sequence: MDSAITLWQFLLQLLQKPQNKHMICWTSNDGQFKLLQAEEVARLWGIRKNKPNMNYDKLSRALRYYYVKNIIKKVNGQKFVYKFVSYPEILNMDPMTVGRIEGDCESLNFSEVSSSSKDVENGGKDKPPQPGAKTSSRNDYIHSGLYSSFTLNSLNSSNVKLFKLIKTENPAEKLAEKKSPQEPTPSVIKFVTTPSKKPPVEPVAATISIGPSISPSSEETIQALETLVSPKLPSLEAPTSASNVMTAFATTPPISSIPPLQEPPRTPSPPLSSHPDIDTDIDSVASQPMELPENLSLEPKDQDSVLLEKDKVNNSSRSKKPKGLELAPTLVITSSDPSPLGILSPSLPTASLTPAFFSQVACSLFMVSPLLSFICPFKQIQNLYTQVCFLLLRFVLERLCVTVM
To be noted: protein: recombinant; tags: N-terminal GST; dsDNA, one strand shown. The essentials:
as §1

The target in another assay is T9, ETV2 (Homo sapiens, UniProt O00321 1-342).
T9 sequence: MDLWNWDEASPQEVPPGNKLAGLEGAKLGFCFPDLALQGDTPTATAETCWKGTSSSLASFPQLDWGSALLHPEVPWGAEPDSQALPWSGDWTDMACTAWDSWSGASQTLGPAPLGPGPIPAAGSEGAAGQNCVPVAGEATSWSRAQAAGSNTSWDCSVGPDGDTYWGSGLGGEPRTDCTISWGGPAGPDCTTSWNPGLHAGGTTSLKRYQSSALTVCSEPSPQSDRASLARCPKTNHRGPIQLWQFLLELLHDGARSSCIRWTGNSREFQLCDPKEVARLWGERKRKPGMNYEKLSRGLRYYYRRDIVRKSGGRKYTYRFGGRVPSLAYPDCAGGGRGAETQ
To be noted: protein: recombinant; tags: N-terminal GST; dsDNA, one strand shown. The method, boiled down: as §1

For a further assay, the target named is T10, ELF3 (Homo sapiens, UniProt P78545 1-371).
T10 sequence: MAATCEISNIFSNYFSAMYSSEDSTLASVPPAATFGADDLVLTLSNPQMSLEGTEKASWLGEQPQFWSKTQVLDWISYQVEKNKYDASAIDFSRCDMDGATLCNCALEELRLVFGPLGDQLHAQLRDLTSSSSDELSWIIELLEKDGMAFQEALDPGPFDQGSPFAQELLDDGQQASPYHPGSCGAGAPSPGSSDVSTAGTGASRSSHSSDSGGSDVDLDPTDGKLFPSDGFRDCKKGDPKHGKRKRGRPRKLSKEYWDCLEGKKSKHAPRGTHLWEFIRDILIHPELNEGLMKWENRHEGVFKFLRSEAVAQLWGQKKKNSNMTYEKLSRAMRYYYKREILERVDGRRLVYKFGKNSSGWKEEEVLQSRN
The following applies: protein: recombinant; tags: N-terminal GST; dsDNA, one strand shown. The essentials:
as §1

The target in the next assay is CRX (Homo sapiens, UniProt O43186 1-299). To be noted: protein: recombinant; tags: N-terminal GST; dsDNA, one strand shown. The essentials:
as §1

In the next assay the target is ETV1 (Homo sapiens, UniProt P50549 1-477). The following applies: protein: recombinant; tags: N-terminal GST; dsDNA, one strand shown. The essentials: as §1
Chain of ETV1 (P50549 whole entry): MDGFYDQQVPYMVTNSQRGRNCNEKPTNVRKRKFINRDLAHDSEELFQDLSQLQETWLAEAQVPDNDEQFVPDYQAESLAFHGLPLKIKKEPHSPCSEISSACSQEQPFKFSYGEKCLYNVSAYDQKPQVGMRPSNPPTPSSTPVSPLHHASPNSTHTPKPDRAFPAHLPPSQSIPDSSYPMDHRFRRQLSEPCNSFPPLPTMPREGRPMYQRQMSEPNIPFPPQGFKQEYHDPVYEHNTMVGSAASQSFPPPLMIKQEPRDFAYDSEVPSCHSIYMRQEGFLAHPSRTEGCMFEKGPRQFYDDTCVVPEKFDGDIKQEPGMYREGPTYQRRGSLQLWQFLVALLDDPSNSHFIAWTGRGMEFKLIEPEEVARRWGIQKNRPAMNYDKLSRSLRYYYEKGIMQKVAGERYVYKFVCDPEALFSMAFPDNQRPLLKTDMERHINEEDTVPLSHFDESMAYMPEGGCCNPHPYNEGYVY

Chain of CRX (O43186 whole entry): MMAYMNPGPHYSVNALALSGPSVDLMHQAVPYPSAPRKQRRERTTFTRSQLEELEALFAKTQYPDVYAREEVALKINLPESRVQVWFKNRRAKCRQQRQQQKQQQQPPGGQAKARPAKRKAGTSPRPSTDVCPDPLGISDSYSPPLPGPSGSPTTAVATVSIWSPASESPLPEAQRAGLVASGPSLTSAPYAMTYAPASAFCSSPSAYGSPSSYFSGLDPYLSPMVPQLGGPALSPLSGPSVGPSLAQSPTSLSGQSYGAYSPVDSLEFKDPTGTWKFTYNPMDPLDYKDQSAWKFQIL
Chain of ETV5 (P41161 whole entry): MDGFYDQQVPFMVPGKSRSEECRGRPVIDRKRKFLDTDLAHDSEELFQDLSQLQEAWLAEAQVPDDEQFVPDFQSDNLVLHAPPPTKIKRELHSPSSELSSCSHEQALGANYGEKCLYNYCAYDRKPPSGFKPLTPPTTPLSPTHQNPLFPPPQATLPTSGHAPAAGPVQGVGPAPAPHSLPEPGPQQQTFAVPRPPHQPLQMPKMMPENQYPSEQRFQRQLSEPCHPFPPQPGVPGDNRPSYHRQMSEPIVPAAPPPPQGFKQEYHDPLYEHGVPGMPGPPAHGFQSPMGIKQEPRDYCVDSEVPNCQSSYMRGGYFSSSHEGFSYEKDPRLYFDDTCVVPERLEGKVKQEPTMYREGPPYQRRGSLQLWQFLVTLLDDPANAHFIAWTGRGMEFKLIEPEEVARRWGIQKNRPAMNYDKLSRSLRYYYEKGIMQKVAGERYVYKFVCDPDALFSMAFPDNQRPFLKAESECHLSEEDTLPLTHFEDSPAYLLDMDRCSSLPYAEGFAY
Chain of HSF1 (Q00613 whole entry): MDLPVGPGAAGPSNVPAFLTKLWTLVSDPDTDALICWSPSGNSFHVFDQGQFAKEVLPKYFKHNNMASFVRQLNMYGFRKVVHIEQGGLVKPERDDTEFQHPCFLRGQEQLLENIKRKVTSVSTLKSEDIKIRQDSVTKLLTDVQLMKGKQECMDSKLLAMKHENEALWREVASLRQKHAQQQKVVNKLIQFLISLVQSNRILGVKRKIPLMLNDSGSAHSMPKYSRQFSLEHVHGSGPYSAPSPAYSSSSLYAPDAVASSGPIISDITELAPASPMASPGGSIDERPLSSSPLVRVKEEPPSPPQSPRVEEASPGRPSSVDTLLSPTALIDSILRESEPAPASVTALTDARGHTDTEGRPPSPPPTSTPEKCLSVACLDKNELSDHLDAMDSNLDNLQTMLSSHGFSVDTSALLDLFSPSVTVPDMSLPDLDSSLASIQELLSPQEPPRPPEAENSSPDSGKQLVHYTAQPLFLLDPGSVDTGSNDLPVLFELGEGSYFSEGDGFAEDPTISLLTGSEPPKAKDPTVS
Chain of ELF4 (Q99607 whole entry): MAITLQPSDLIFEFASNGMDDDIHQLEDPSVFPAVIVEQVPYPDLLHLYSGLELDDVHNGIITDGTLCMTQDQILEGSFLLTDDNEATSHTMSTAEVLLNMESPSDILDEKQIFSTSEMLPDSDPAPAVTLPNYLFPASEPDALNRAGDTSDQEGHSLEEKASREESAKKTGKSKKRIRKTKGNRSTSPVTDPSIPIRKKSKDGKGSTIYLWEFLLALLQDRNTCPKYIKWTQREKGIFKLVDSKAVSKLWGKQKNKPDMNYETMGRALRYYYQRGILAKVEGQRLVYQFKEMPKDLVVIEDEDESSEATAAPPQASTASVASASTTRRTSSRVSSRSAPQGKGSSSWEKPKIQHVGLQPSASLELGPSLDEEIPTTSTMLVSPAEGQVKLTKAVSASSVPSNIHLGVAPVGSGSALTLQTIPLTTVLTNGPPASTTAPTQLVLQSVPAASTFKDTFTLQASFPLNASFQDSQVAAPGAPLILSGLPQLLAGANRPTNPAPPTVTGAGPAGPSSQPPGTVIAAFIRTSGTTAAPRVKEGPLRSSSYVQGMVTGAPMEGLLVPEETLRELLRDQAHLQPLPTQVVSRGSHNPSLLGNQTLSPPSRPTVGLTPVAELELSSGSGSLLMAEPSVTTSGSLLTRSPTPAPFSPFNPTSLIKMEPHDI
Chain of ELF1 (P32519 whole entry): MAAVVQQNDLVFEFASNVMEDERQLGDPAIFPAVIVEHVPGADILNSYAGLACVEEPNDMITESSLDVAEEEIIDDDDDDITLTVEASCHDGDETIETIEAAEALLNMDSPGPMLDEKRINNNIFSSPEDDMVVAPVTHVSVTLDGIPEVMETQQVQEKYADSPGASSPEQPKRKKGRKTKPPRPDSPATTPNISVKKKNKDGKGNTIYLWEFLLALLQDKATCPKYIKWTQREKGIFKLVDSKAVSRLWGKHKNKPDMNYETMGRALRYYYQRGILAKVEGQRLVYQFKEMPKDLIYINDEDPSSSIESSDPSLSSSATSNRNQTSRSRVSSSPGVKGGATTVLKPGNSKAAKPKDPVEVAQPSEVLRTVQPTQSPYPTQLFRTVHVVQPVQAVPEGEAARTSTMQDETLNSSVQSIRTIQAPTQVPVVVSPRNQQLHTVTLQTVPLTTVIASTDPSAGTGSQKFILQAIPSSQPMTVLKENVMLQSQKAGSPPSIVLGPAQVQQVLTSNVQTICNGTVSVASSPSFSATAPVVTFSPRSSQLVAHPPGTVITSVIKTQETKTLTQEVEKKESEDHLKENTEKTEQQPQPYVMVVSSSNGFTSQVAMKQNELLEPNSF

For the sequence AAGAAG, the binding signal in the assay with FLI1 is 1.05 fold enrichment (6-mer frequency, TF over GST control); with ELK1 it was 1.09 fold enrichment (6-mer frequency, TF over GST control); with GABPA it was 1.01 fold enrichment (6-mer frequency, TF over GST control); in the assay with ERG, 1.06 fold enrichment (6-mer frequency, TF over GST control); in the assay with ELF1, 1.05 fold enrichment (6-mer frequency, TF over GST control); with EHF, 1.07 fold enrichment (6-mer frequency, TF over GST control). The binding signal with SPI1 was 1.13 fold enrichment (6-mer frequency, TF over GST control); in the assay with ELK3 it was 1.05 fold enrichment (6-mer frequency, TF over GST control); with ETV5 it was 1.08 fold enrichment (6-mer frequency, TF over GST control); with HSF1 it was 1.44 fold enrichment (6-mer frequency, TF over GST control); in the assay with SPIC, 1.23 fold enrichment (6-mer frequency, TF over GST control); with ELF4, 1.06 fold enrichment (6-mer frequency, TF over GST control). Also, the binding signal in the assay with ELK4 is 1.18 fold enrichment (6-mer frequency, TF over GST control); with ETV2 it was 1.19 fold enrichment (6-mer frequency, TF over GST control); with ELF3, 1.26 fold enrichment (6-mer frequency, TF over GST control); with CRX it was 1.21 fold enrichment (6-mer frequency, TF over GST control); with ETV1, 1.1 fold enrichment (6-mer frequency, TF over GST control).
